# Results reported in PubChem BioAssay AID652145 (The Scripps Research Institute Molecular Screening Center, 2013).
# This is one part of the list. A number with no mark means an inactive call. The source made the active and inactive calls. How the calls were made is not given here.
# Assay: GDH-TPI coupling enzyme inhibitors, dose response, artefact control for M. tuberculosis FBA inhibitor project, biochemical, fluorescence, IC50 (AID 652145)
# Conditions: GDH-TPI coupled enzyme assay, artifact counterscreen
row,SMILES,IC50
1,Cn1cccc1-c1nc2ccccc2n1C,5.56 µM (active)
2,COc1ccc2oc(=O)c(C(=O)NCc3ccccn3)cc2c1,1.9 µM (active)
3,CC(=O)N1C(=O)/C(=C2\SC(=S)N(NC(=O)c3ccc(O)cc3)C2=O)c2ccccc21,> 10 µM
4,O=C1C(=O)N(c2ccccc2)C(c2ccccc2)C1c1ccccc1 (centres undefined),> 10 µM
5,N#Cc1c(N2CCCCC2)nc(N)c2c(N)nc(SCC(=O)O)cc12,> 10 µM
6,CC(=O)N1CCN(C(=O)c2cc(-c3ccc(Cl)s3)nc3ccccc23)CC1,2.27 µM (active)
7,CCOc1c2ccc(C(=O)NC3CCCc4ccccc43)cc2nn1CC (centres undefined),1.79 µM (active)
8,CCCNC(=O)c1c(N)n(-c2ccc(S(N)(=O)=O)cc2)c2nc3ccccc3nc12,2.08 µM (active)
9,O=C(NCc1cccc(Cl)c1)C1=CC=CN2CCS(=O)(=O)N=C12,4.94 µM (active)
